PubChem BioAssay (Tox21)
Inconclusive results are not listed. Calls of active or inactive are those of the source. Unless noted, the call rests on the fitted dose curve.

Legend:
[1] = qHTS assay to identify small molecule antagonists of the peroxisome proliferator-activated receptor delta (PPARd) signaling pathway - cell viability counter screen (AID 743213; active means well fitted curve in the direction sought with a large enough effect in the repeat runs; an effect the other way counts as inactive or inconclusive; further: on the % scale 0 is the no-effect control and ±100 the full control effect; nearly all actives have a fitted effect of over 50% in size)
Summary of the method: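 PPARd-bla HEK293H cells (3000/well) got compound plus 300 nM L165041 agonist for 17 h at 37 C. Viability in the same wells came from CellTiter-Glo luminescence after 30 min at room temperature.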

[2] = qHTS assay to identify small molecule antagonists of the farnesoid-X-receptor (FXR) signaling pathway - cell viability counter screen (AID 743221; active means well fitted cell-killing curve with a large enough effect in the repeat runs, not every such curve was filed as active; further: on the % scale 0 is the no-effect control and ±100 the full control effect; nearly all actives have a fitted effect of over 50% in size)
Summary of the method: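 Cytotoxicity is taken from ATP luminescence (CellTiter-Glo, 30 min, room temperature) in FXR-bla HEK 293T cells previously incubated 16 h at 37 C with compound and chenodeoxycholic acid at 50 uM final.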

[3] = molecular target: Vitamin D3 receptor (Homo sapiens) (UniProt P11473); assay: qHTS assay to identify small molecule agonists of the vitamin D receptor (VDR) signaling pathway (AID 743222); further: on the % scale 0 is the no-effect control and ±100 the full control effect
Summary of the method: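 VDR-bla cells, 2,000/well; 4 h preincubation 37C; cpd (DMSO) 16 h; LiveBLAzer B/G substrate 2 h RT; fluorescence intensity read.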

[4] = molecular target: Vitamin D3 receptor (Homo sapiens) (UniProt P11473); assay: qHTS assay to identify small molecule antagonists of the vitamin D receptor (VDR) signaling pathway (AID 743223; active means well fitted inhibition curve with a large enough effect in the signal ratio in the repeat runs, not every such curve was filed as active; the % refers to the signal ratio; further: on the % scale 0 is the no-effect control and ±100 the full control effect)
Summary of the method: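 Quantitative HTS in VDR-bla reporter cells stimulated with 1alpha,25-dihydroxyvitamin D3, 3 nM final. Compound exposure 16 h, 37C, 5% CO2. Read-out: beta-lactamase FRET substrate fluorescence, 2 h RT.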

[5] = qHTS assay to identify small molecule agonists of the vitamin D receptor (VDR) signaling pathway - cell viability counter screen (AID 743224; active means well fitted curve in the direction sought with a large enough effect in the repeat runs; an effect the other way counts as inactive or inconclusive; further: series mostly up to about 63 µM; on the % scale 0 is the no-effect control and ±100 the full control effect; nearly all actives have a fitted effect of over 50% in size)
Summary of the method: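 Luminescence from CellTiter-Glo, read after 30 min at room temperature, reports viability of VDR-bla cells treated with compounds for 16 h at 37C in the wells used for the beta-lactamase FRET read.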

[6] = qHTS assay to identify small molecule antagonists of the vitamin D receptor (VDR) signaling pathway - cell viability counter screen (AID 743225; active means well fitted curve in the direction sought with a large enough effect in the repeat runs; an effect the other way counts as inactive or inconclusive; further: on the % scale 0 is the no-effect control and ±100 the full control effect; nearly all actives have a fitted effect of over 50% in size)
Summary of the method: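 Same-well multiplex: following 16 h treatment of HEK 293T cells carrying a UAS-driven beta-lactamase reporter with compound and agonist (3 nM final), and a 2 h FRET substrate step, CellTiter-Glo was added and luminescence read after 30 min.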

[7] = qHTS assay to identify small molecule agonists of the NFkB signaling pathway (AID 1159509; active means well fitted curve in the direction sought with a large enough effect in the signal ratio in the repeat runs, not every such curve was filed as active; the % refers to the signal ratio; further: series mostly up to about 61 µM; on the % scale 0 is the no-effect control and ±100 the full control effect)
Summary of the method: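 NFkB-bla ME-180 cells carry a beta-lactamase reporter under an NF-kB response element. They were plated overnight, then exposed to compounds for 5 h at 37 C. Read-out is LiveBLAzer FRET after 1.5 hr at room temperature (405 nm excitation; 460/530 nm emission).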

[8] = qHTS assay to identify small molecule agonists of the NFkB signaling pathway - cell viability counter screen (AID 1159515); further: series mostly up to about 61 µM; on the % scale 0 is the no-effect control and ±100 the full control effect; nearly all actives have a fitted effect of over 55% in size
Summary of the method: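 Luminescence from CellTiter-Glo (30 min, room temperature) gives viability, measured in the same wells as the beta-lactamase reporter read. Cells were NFkB-bla ME-180, 2,000 per well, treated 5 hr with compounds.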

[9] = qHTS assay to identify small molecule agonists of the endoplasmic reticulum stress response signaling pathway (AID 1159516; active means well fitted activation curve with a large enough effect in the signal ratio in the repeat runs, not every such curve was filed as active; the % refers to the signal ratio; further: on the % scale 0 is the no-effect control and ±100 the full control effect)
Summary of the method: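 Read-out is beta-lactamase cleavage of a FRET substrate (405 nm excitation; 460 and 530 nm emissions) in ESRE-bla HeLa cells after a 5 hr compound exposure at 37 C. Substrate incubation ran 2 hr at room temperature.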

[10] = qHTS assay to identify small molecule agonists of the endoplasmic reticulum stress response signaling pathway - cell viability counter screen (AID 1159517)
Summary of the method: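 HeLa cells carrying an ESRE-driven beta-lactamase reporter receive compound for 5 hr at 37 C. Cell viability is then gauged with CellTiter-Glo by luminescence, 30 min at room temperature.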

[11] = qHTS assay to identify small molecule antagonists of the retinoid-related orphan receptor gamma (ROR-gamma) signaling pathway - cell viability counter screen (AID 1159520; active means well fitted curve in the direction sought with a large enough effect in the repeat runs; an effect the other way counts as inactive or inconclusive)
Summary of the method: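 Cytotoxicity was read from cellular ATP (CellTiter-Glo luminescence) after 16 hr at 37 C with 1 uM doxycycline induction. The inducer was added 2 hr after compound transfer to Tet-on ROR gamma CHO cells.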

[12] = molecular target: Nuclear receptor ROR-gamma (Homo sapiens) (UniProt P51449); assay: qHTS assay to identify small molecule antagonists of the retinoid-related orphan receptor gamma (ROR-gamma) signaling pathway (AID 1159521; active means well fitted curve in the direction sought with a large enough effect in the repeat runs; an effect the other way counts as inactive or inconclusive)
Summary of the method: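 Inducible-expression reporter assay: doxycycline (1 uM final) switched on RORγ in CHO cells bearing a ROR response element-luciferase construct, with test compounds present from 2 h beforehand. Decreased luminescence after 16 h defined antagonist activity.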

[13] = qHTS assay to identify small molecule agonists of the AP-1 signaling pathway - cell viability counter screen (AID 1159525); further: nearly all actives have a fitted effect of over 55% in size
Summary of the method: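 Luminescent ATP readout (Cell Titer Glo, 30 min RT), normalised to DMSO and tetra n-octyl ammonium bromide controls. Cells were ME-180 AP-1-bla in 0.5% dialyzed FBS Opti-MEM, with a 5 h, 37 °C compound exposure.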

[14] = qHTS assay to identify small molecule agonists of the AP-1 signaling pathway (AID 1159526); further: on the % scale 0 is the no-effect control and ±100 the full control effect
[15] = molecular target: Retinoic acid receptor RXR-alpha (Homo sapiens) (UniProt P19793); assay: qHTS assay to identify small molecule agonists of the RXR signaling pathway (AID 1159527); further: on the % scale 0 is the no-effect control and ±100 the full control effect; nearly all actives have a fitted effect of over 35% in size
Summary of the method: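 Compounds in DMSO were added to RXR-alpha-UAS-bla HEK 293T cells kept in 2% charcoal-stripped serum, and incubated 16 hr at 37 C with 5% CO2. Reporter signal came from a 2 hr B/G FRET substrate step.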

[16] = molecular target: Peroxisome proliferator-activated receptor delta (Homo sapiens) (UniProt Q03181); assay: qHTS assay to identify small molecule antagonists of the peroxisome proliferator-activated receptor delta (PPARd) signaling pathway (AID 743215; active means well fitted inhibition curve with a large enough effect in the signal ratio in the repeat runs, not every such curve was filed as active; the % refers to the signal ratio)
Summary of the method: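 Read-out is beta-lactamase FRET fluorescence, measured 2 h after substrate addition at room temperature. Beforehand, UAS-bla HEK293H cells carrying the PPARd reporter were exposed to compounds with L165041 at 300 nM final for 17 h at 37 C.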

[17] = qHTS assay to identify small molecule agonists of the farnesoid-X-receptor (FXR) signaling pathway - cell viability counter screen (AID 743218; active means well fitted curve in the direction sought with a large enough effect in the repeat runs; an effect the other way counts as inactive or inconclusive; further: on the % scale 0 is the no-effect control and ±100 the full control effect; nearly all actives have a fitted effect of over 45% in size)
Summary of the method: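 HEK 293T FXR-bla cells; 5 h pre-incubation, 16 h compound exposure at 37 C; LiveBLAzer substrate 2 h RT, then CellTiter-Glo 30 min RT, luminescence.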

[18] = molecular target: Peroxisome proliferator-activated receptor delta (Homo sapiens) (UniProt Q03181); assay: qHTS assay to identify small molecule agonists of the peroxisome proliferator-activated receptor delta (PPARd) signaling pathway (AID 743212); further: on the % scale 0 is the no-effect control and ±100 the full control effect
Summary of the method: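 HEK293H PPARd-bla cells; 5 h preincubation 37 C/5% CO2; compound (DMSO) 37 C; LiveBLAzer B/G FRET substrate 2 h RT; fluorescence intensity.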

[19] = molecular target: Bile acid receptor (Homo sapiens) (UniProt Q96RI1); assay: qHTS assay to identify small molecule antagonists of the farnesoid-X-receptor (FXR) signaling pathway (AID 743217; active means well fitted inhibition curve with a large enough effect in the signal ratio in the repeat runs, not every such curve was filed as active; the % refers to the signal ratio; further: on the % scale 0 is the no-effect control and ±100 the full control effect)
Summary of the method: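 HEK 293T FXR-UAS-bla, 5000 cells/well; compound + CDCA 50 uM final; 16 h, 37 °C; B/G FRET substrate 2 h RT; fluorescence.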

[20] = molecular target: Bile acid receptor (Homo sapiens) (UniProt Q96RI1); assay: qHTS assay to identify small molecule agonists of the farnesoid-X-receptor (FXR) signaling pathway (AID 743220; active means well fitted activation curve with a large enough effect in the signal ratio in the repeat runs, not every such curve was filed as active; the % refers to the signal ratio; further: on the % scale 0 is the no-effect control and ±100 the full control effect)
Summary of the method: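 Beta-lactamase reporter under UAS control in GeneBLAzer FXR HEK 293T cells (5000/well) measured with LiveBLAzer FRET substrate after 2 h at room temperature. Compound exposure lasted 16 h at 37C.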

Bile acid receptor (Homo sapiens), sequence (Q96RI1 whole entry, looked up): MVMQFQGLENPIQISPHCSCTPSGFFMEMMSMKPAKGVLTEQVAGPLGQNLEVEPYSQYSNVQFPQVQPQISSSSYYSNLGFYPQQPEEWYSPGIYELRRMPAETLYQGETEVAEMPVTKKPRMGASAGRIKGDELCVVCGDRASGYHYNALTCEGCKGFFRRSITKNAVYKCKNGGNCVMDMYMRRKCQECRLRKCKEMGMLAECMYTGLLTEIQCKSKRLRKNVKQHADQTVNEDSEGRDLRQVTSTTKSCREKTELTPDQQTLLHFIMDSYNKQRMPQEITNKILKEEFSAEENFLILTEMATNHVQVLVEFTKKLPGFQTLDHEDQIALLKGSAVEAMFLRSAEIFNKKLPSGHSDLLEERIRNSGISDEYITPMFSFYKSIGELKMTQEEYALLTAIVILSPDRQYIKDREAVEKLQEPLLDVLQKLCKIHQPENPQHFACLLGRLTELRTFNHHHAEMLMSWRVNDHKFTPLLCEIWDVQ
Vitamin D3 receptor (Homo sapiens), sequence (P11473 whole entry, looked up): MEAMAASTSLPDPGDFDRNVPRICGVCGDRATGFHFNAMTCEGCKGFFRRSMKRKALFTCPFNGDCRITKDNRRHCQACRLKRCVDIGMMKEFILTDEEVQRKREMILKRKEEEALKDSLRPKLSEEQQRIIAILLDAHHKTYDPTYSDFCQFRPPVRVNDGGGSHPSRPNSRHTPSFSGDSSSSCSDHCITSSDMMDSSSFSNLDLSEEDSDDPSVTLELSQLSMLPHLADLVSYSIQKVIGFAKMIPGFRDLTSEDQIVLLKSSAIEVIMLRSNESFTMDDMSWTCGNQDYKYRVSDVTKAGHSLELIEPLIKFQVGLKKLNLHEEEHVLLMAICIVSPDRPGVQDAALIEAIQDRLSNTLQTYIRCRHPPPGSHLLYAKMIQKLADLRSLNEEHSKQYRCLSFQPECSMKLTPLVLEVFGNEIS
Retinoic acid receptor RXR-alpha (Homo sapiens), sequence (P19793 whole entry, looked up): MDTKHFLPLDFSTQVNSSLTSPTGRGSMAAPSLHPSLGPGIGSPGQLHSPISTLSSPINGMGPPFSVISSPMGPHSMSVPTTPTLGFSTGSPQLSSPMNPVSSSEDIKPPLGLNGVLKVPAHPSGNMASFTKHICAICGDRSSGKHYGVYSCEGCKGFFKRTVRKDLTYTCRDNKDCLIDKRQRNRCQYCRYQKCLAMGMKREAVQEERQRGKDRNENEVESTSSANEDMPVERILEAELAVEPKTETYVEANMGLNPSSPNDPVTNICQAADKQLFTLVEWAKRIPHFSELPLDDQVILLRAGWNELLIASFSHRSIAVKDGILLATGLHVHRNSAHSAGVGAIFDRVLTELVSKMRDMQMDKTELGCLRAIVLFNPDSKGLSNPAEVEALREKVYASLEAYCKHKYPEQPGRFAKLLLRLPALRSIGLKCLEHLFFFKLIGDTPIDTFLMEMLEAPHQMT
Peroxisome proliferator-activated receptor delta (Homo sapiens), sequence (Q03181 whole entry, looked up): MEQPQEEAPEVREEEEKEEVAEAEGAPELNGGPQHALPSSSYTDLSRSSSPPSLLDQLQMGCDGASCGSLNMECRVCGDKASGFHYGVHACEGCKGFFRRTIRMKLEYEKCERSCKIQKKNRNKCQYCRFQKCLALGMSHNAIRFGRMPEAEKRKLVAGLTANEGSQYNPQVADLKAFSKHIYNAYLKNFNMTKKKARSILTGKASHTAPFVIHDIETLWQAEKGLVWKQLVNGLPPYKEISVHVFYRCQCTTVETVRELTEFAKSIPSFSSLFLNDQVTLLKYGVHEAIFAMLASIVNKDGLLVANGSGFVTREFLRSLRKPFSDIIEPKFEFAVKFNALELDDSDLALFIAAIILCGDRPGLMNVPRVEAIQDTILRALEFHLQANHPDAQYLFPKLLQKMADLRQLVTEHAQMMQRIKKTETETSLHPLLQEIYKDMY

C=C[Si](C)(C)O[Si](C)(C)C=C
inactive: outcome [1] | outcome [2] | outcome [3] | outcome [4] | outcome [5] | outcome [6] | outcome [7] | outcome [8] | outcome [9] | outcome [10] | outcome [11] | outcome [12] | outcome [13] | outcome [14] | Potency [15]

COc1cc(C=O)ccc1OC(=O)C(C)C
inactive: outcome [1] | outcome [16] | Potency [17] | outcome [3] | outcome [5] | outcome [6] | outcome [7] | outcome [8] | outcome [9] | outcome [10] | outcome [11] | outcome [12] | outcome [13] | outcome [14]

CC(C)SCc1ccco1
inactive: outcome [18] | outcome [1] | outcome [16] | Potency [17] | outcome [5] | outcome [7] | outcome [8] | outcome [9] | outcome [10] | outcome [11] | outcome [13] | outcome [14] | Potency [15]

O=C1OC(=O)c2cc(Oc3ccc4c(c3)C(=O)OC4=O)ccc21
inactive: outcome [19] | outcome [20] | outcome [3] | outcome [5] | outcome [6] | outcome [7] | outcome [8] | outcome [9] | outcome [10] | outcome [11] | outcome [12] | outcome [13] | outcome [14] | Potency [15]

CCCCC(C)C(=O)O (configuration not stated)
inactive: outcome [18] | outcome [1] | outcome [16] | Potency [17] | outcome [2] | outcome [3] | outcome [4] | outcome [5] | outcome [7] | outcome [8] | outcome [9] | outcome [10] | outcome [11] | outcome [13] | outcome [14] | Potency [15]

CCCCOC(=O)[C@@H](C)Oc1ccc(Oc2ccc(C(F)(F)F)cn2)cc1
inactive: outcome [18] | outcome [1] | outcome [16] | outcome [19] | Potency [17] | outcome [20] | outcome [2] | outcome [3] | outcome [4] | outcome [5] | outcome [6] | outcome [7] | outcome [8] | outcome [9] | outcome [10] | outcome [11] | outcome [13] | outcome [14] | Potency [15]

O=C(O)Cc1cccc(-c2cc(CCCCCCc3ccc(O[C@H]4O[C@H](CO)[C@@H](O)[C@H](O)[C@@H]4O)c(-c4cccc(CC(=O)O)c4)c3)ccc2O[C@H]2O[C@H](CO)[C@@H](O)[C@H](O)[C@@H]2O)c1
inactive: activation [18] -0.0045% [at 0.55 µM] | viability change, negative = cytotoxic [1] 9.66% [at 0.575 µM] | ratio activity, negative = inhibition [16] -1.95% [at 0.575 µM] | activity change, negative = inhibition [19] -1.58% [at 0.55 µM] | viability change, negative = cytotoxic [17] 5.41% [at 0.55 µM] | activation [20] 5.49% [at 0.55 µM] | activity change, negative = cytotoxicity [2] 0.163% [at 0.55 µM] | activity change, negative = cytotoxicity [5] -3.17% [at 0.55 µM] | activation [7] 0.357% [at 0.628 µM] | activity, negative = cytotoxic [8] 0.959% [at 0.628 µM] | activation [9] 1.35% [at 0.628 µM] | activity change, negative = cytotoxicity [10] 4.41% [at 0.628 µM] | activity, negative = cytotoxicity [11] 0.991% [at 0.349 µM] | activity change, negative = inhibition [12] -17.6% [at 0.35 µM] | viability change, negative = cytotoxic [13] 1.08% [at 0.29 µM] | activation [14] -4.69% [at 0.29 µM]

CCCCC(CC)C(=O)OC(C)C (configuration not stated)
inactive: outcome [1] | outcome [19] | Potency [17] | outcome [20] | outcome [2] | outcome [3] | outcome [5] | outcome [7] | outcome [8] | outcome [9] | outcome [10] | outcome [11] | outcome [12] | outcome [13] | outcome [14]
